Screening data from PubChem.
GPT2 inh – GPT2 alanine aminotransferase inhibition. Potency, µM (titrated, usually from 57.7 µM), for the others: top-dose activity change, negative = inhibition, actives largely listed as inhibitors. hit rate 0.25% among 100,000. AID 1671188. Recombinant GPT2, coupled pyruvate oxidase/HRP Amplex Red fluorescence. Q8TD30; further: on the % scale 0 is the no-effect control and ±100 the full control effect; nearly all actives have a fitted effect of over 60% in size
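Fluorescence read-out: pyruvate from GPT2 turnover coupled to pyruvate oxidase, HRP and Amplex Red (0.2mM ThPP, 0.2U/mL PO and HRP, 50uM Amplex final). Substrates 250uM a-KG, 2mM L-alanine; enzyme 10ng/uL; 30 min RT.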
NIH3T3 tox – cytotoxic compounds in NIH 3T3 cells; NIH 3T3 viability, CellTiter-Glo ATP luminescence, 48-72 h; Potency, µM (doses to about 96.7 µM), for inactives: at the top dose activity change, negative = cytotoxicity, usual class: inhibitors; hit rate 4.3% among 94,000; further: on the % scale 0 is the no-effect control and ±100 the full control effect; nearly all actives have a fitted effect of over 55% in size
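NIH 3T3 cells at 400 cells/well received 23 nL of compound by pintool and were incubated 48 or 72 h at 37 °C. Viability was read as ATP-coupled CellTiter-Glo luminescence.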
hNpr1 antagonist – blocks ANP-stimulated signaling of human Npr1 receptor | Potency, µM (titrated, usually from 46.3 µM), for inactives: at the top dose activity change, negative = inhibition, hits mostly inhibitors | HEK293 hNpr1 GloSensor cGMP, ANP-stimulated luminescence | hit rate 1.6% among 76,000 | P16066; calls by dose curve; further: on the % scale 0 is the no-effect control and ±100 the full control effect; nearly all actives have a fitted effect of over 60% in size
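HEK293 cells stably expressing human Npr1 and cGMP GloSensor pGS-40F, loaded 2 h with 2% GloSensor reagent, given compound 30 min at room temperature. Luminescence read before and 20 min after 0.1 nM hNppA.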
Luciferase inh – Photinus pyralis luciferase inhibition. P08659. purified P. pyralis luciferase, luminescence, biochemical. Potency, µM (series often up to 115 µM), usual class: inhibitors. hit rate 2.5% among 76,000; further: on the % scale 0 is the no-effect control and ±100 the full control effect; nearly all actives have a fitted effect of over 65% in size
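Biochemical qHTS: compound (6-point titration) added to 10uM D-luciferin plus 10uM ATP in Tris acetate pH 7.5 buffer with Mg, Tween-20 and BSA, then purified enzyme at 10nM; light output imaged.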
HEK cytotox – cytotoxic compounds in HEK 293 cells; AID 1345083; Potency, µM (doses to about 115 µM), inactives show at the highest dose activity change, negative = cytotoxicity, usual class: inhibitors; HEK 293 viability, ATP luminescence (CellTiter-Glo), 48-72 h; hit rate 6.6% among 94,000; further: on the % scale 0 is the no-effect control and ±100 the full control effect; nearly all actives have a fitted effect of over 60% in size
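qHTS cytotoxicity; HEK 293, 250 cells/well; compound pinned; 48 or 72 hr, 37 degree Celsius, 5% CO2, 95% humidity; CellTiter-Glo, 10 min RT; luminescence (ATP).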
Npr1 antag conf – confirmation of human Npr1 natriuretic peptide receptor antagonists. Potency, µM (highest dose often 57.6 µM), inactives show at the top dose activity change, negative = inhibition, usual class: inhibitors. HEK293 hNpr1 cGMP GloSensor luminescence, ANP-stimulated. hit rate 76% among 1,400. shares compounds with hNpr1 antagonist; calls by dose curve; further: nearly all actives have a fitted effect of over 70% in size
NPR2 antag – hNpr2 antagonism, selectivity versus Npr1; hit rate 67% among 1,400; HEK293 hNpr2 GloSensor cGMP luminescence, CNP-stimulated; shares compounds with hNpr1 antagonist; AID 1347046; Potency, µM (doses to about 57.6 µM), for the others: top-dose activity change, negative = inhibition, hits mostly inhibitors; calls by dose curve; further: nearly all actives have a fitted effect of over 70% in size
FLuc counter – FLuc enzyme inhibition, Npr1 counter-screen | purified FLuc enzyme, luminescence, Km substrate | Potency, µM (doses to about 57.6 µM), for the others: at the highest dose activity change, negative = inhibition, actives largely listed as inhibitors | hit rate 0.7% among 1,400 | shares compounds with hNpr1 antagonist | AID 1347047; further: 0% is about no effect
GloSensor ctrl – reduces cGMP signal in GloSensor control cells; shares compounds with hNpr1 antagonist; HEK293 GloSensor cGMP, SNP-stimulated, luminescence; Potency, µM (doses to about 57.6 µM), inactives show at the top dose activity change, negative = inhibition, most hits filed as inhibitors; hit rate 69% among 1,400; calls by dose curve; further: on the % scale 0 is the no-effect control and ±100 the full control effect; nearly all actives have a fitted effect of over 70% in size
* hit, by the source's call; i = inactive; ? = inconclusive; . = no result given; [ ] = dose if it differs, or a comment. A selection: hits, their analogues and other compounds. The true share with any hit is near 10%. Unless noted, the call rests on the fitted dose curve; in most records, active means well fitted curve in the direction sought with a large enough effect; inconclusive means small, poorly fitted or top-dose-only effect, or another doubt; inactive means no such curve, though single readings can be large; an effect the other way counts as inactive or inconclusive. Potency means the concentration at half of the fitted maximal effect.

SMILES	GPT2 inh	NIH3T3 tox	hNpr1 antagonist	Luciferase inh	HEK cytotox	Npr1 antag conf	NPR2 antag	FLuc counter	GloSensor ctrl
CN(C)c1cccc(C(=O)N2CCN(C(=O)c3nnn4c3COC(c3ccc(Cl)cc3)C4)CC2)c1 (centres undefined)	i	?	13µM*	i	?	24µM*	24µM*	-29%	24µM*
CCCCCCN(CCC(=O)NCCc1ccccc1)C(=O)c1cc(C)oc1C	-11%	?	16µM*	i	8.9µM*	?	?	-21%	?
COc1ccc(-c2cnc3n[nH]c(-c4ccc5c(c4)OCO5)c3n2)cc1	-9%[88.5 µM]	?	8%[70.6 µM]	i	?	.	.	.	.
Cc1nn2c(c1-c1ccccc1C(C)C)N(CCC(C)C)CCC2	-14%[88.5 µM]	8.9µM*	2.5µM*	i	11µM*	1.6µM*	2.5µM*	-10%[86.2 µM]	1.8µM*
CC(C)NC(=O)N1CCNc2cnc(Nc3cccc(C(F)(F)F)c3)nc2C1	-2%[88.5 µM]	40µM*	13µM*	i	35µM*	18µM*	22µM*	-1%[86.2 µM]	16µM*
O=C1N(Cc2ccccn2)C[C@H]2CN(Cc3ccc(C(F)(F)F)cc3)CCN12	1%[88.5 µM]	?	?	i	?	.	.	.	.
O=C(c1ccc(F)c(F)c1)N1CCC2(CC1)NC(=O)N(Cc1ccc(F)cc1)C2=O	i	?	-12%	i	?	.	.	.	.
CNc1nccc(N2CCC(CC(=O)N3CCN(c4ccccc4C)CC3)CC2)n1	-3%	45µM*	?	i	28µM*	?	?	7%	?
COc1ccccc1-c1ccc(C(=O)N2CCC(NC(=O)Cc3ccccn3)CC2)cc1	-10%	?	.	.	?	.	.	.	.
Cc1ccccc1-c1cc(O)c2c(c1)CN(Cc1nccn1C)CCO2	2%	-29%	-8%	i	?	.	.	.	.
O=C(Nc1ccc(F)c(Cl)c1)N1CCC(Oc2ncccc2C(=O)N2CCCCC2)C1 (centres undefined)	i	i	-2%	i	2%	.	.	.	.
COc1ccc(F)cc1-c1cccc(C(=O)O)c1	?	-10%[138 µM]	.	.	-4%[172 µM]	.	.	.	.
Cc1cc(NC(=O)C(C)(C)Oc2nn(CCOc3ccccc3)c3ccccc23)n(C)n1	-4%[88.5 µM]	?	25µM*	i	?	35µM*	35µM*	2%[86.2 µM]	31µM*
COc1ccc(-c2noc(Nc3ccc4c(c3)OCO4)n2)cc1	i	-22%	-22%	?	?	.	.	.	.
CCNc1cc(N2CCC(CCC(=O)N3CCCN(c4ncccn4)CC3)CC2)ncn1	i	-24%	?	i	?	24µM*	?	2%	24µM*
COCCOC1CCN(C(=O)c2ccc3cc[nH]c3c2)CC1	i	-5%	3%	i	2%	.	.	.	.
Clc1cc(NCC2CCCCC2)n2nccc2n1	i	?	-20%[70.6 µM]	i	?	.	.	.	.
O=C(NC1CCN(c2cc(-c3ccc(F)cc3)[nH]n2)CC1)c1ccc(F)c(Cl)c1	i	32µM*	?	i	?	24µM*	?	-3%	?
COc1cccc(-c2nc(N3CCOCC3)cc3c2CN(Cc2ccccc2)C3=O)c1OC	-7%	-22%	1%	i	?	.	.	.	.
CC(C)c1nc(-c2ccc(OC3CCN(C(=O)c4cc(F)ccc4F)C3)cc2)no1 (centres undefined)	-15%	?	11µM*	i	20µM*	11µM*	14µM*	1%	11µM*
CC(C)Cc1cn(CC2CCCN(C(=O)NC3CCCCCC3)C2)nn1 (centres undefined)	i	?	10µM*	i	?	17µM*	17µM*	1%	12µM*
O=C(NCc1ccc2c(c1)OCO2)C1COC2(CCCCC2)N1C(=O)c1cccc(F)c1 (centres undefined)	i	?	-10%	i	?	.	.	.	.
COc1ccc(C(=O)Nc2ccc(-c3noc([C@@H]4CCCN4Cc4ccc(Cl)cc4)n3)cn2)cc1	-14%	?	?	i	?	.	.	.	.
CCN(C(=O)Cn1cccc1-c1nc(-c2ccccc2)no1)c1cccc(C)c1	4%	?	-9%	i	?	.	.	.	.
Cc1nn2c(c1-c1ccccc1C(C)C)N(Cc1cccc(C(=O)O)c1)CCC2	0%[88.5 µM]	45µM*	?	i	56µM*	?	-22%[86.2 µM]	-2%[86.2 µM]	-23%[86.2 µM]
SMILES	GPT2 inh	NIH3T3 tox	hNpr1 antagonist	Luciferase inh	HEK cytotox	Npr1 antag conf	NPR2 antag	FLuc counter	GloSensor ctrl
CN(C)c1nccnc1OC1CCN(C(=O)C2CCCCC2)C1 (centres undefined)	i	-8%	3%	?	?	.	.	.	.
CCOC(=O)C(C)Oc1cccn2c(=O)c(-c3cc(C)n(-c4ccc(Cl)cc4)n3)c(C)nc12 (centres undefined)	-9%	-13%	-12%	i	?	.	.	.	.
Oc1cc(-c2cccc(Cl)c2)cc2c1OCCN(Cc1noc(C3CC3)n1)C2	?	?	-3%	i	?	.	.	.	.
CCc1noc(-c2nnn3c2COC(c2ccc(Cl)cc2)C3)n1 (centres undefined)	i	?	?	i	-27%	.	.	.	.
CC(C)c1ccc(CC(=O)N2CCCc3ncc(C(=O)N(C)c4ccccc4)cc32)cc1	-9%[88.5 µM]	?	?	i	?	35µM*	44µM*	0%[86.2 µM]	44µM*
O=C(CN1C(=O)NC(c2ccc(Cl)cc2)C2=C1COC2=O)Nc1ccc(F)c(Cl)c1 (centres undefined)	?	40µM*	?	i	?	?	?	-6%	?
O=C1CC2(CCN(C(=O)c3ccc(Cl)cc3)CC2)Oc2ccccc2N1	-6%	-22%	.	.	?	17µM*	19µM*	4%	12µM*
